Most compounds without a hit are left out; they make up all but 12% or so of the library.
L3MBTL1 block: blocks human L3MBTL1 | AlphaScreen L3MBTL1–H3K9me1 peptide binding | 230,000 tested, 0.66% active | Potency, µM (doses to about 57.1 µM), for inactives: at the highest dose activity, negative = inhibition, usual class: inhibitors; also: % is scaled to controls: 0 for no effect and ±100 for the full control effect; nearly all actives have a fitted effect of over 60% in size
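L3MBTL1 (50 nM) pre-complexed 30 min with biotinylated H3(1-15)K9me1 peptide (75 nM), then compounds added for 30 min at room temperature; AlphaScreen streptavidin donor/nickel chelate acceptor beads (10 ug/mL final) read after 30 min dark incubation.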
JMJD2A Tudor: JMJD2A Tudor domain (human) inhibition; AlphaScreen JMJD2A-Tudor / H3K4me3 peptide binding; Potency, µM (series often up to 114 µM), for inactives: at the top dose activity change, negative = inhibition, usual class: inhibitors; 390,000 tested, 4.4% active; AID 504339; also: % is scaled to controls: 0 for no effect and ±100 for the full control effect; nearly all actives have a fitted effect of over 50% in size
Sfp inh: inhibitors of Bacillus subtilis Sfp phosphopantetheinyl transferase; Potency, µM, inactives show largest response in the series, negative = inhibition, hits mostly inhibitors; Q9F4F7; Biochemical Sfp PPTase activity, qHTS; AID 1490; 310,000 tested, 3.5% active;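 also: the enzyme is Sfp with the accession as filed and its product quenches rhodamine fluorescence; 0% = enzyme reaction without inhibitor and -100% = no enzyme wells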
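Compounds were incubated with enzyme (final 15 nM) for 15 min at room temperature before substrate addition started the reaction. Fluorescence at 525 nm excitation, 598 nm emission was recorded immediately and after 30 minutes.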
BAZ2B inh: blocks human BAZ2B; Q9UIF8; AlphaScreen BAZ2B-H3K14Ac peptide displacement; Potency, µM (highest dose often 114 µM), without a hit: top-dose activity change, negative = inhibition, usual class: inhibitors; 360,000 tested, 4.4% active; AID 504333; also: % is scaled to controls: 0 for no effect and ±100 for the full control effect; nearly all actives have a fitted effect of over 60% in size
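Protein-peptide AlphaScreen: BAZ2B 50 nM, b-H3K14Ac 50 nM, 1x PBS pH 7.4 + 0.01% Tween-20. Preincubation 30 min RT; cpd 30 min RT (top 110 uM); beads 20 min RT, light-protected.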
G9a inh: G9a (human) methyltransferase inhibition | G9a H3K9 monomethylation, AlphaScreen, 2 h | Potency, µM (top dose mostly 102 µM), for the others: top-dose activity, negative = inhibition, hits mostly inhibitors | 350,000 tested, 8.8% active | AID 504332; also: % is scaled to controls: 0 for no effect and ±100 for the full control effect; nearly all actives have a fitted effect of over 75% in size
Target sequence (Q96KQ7 913-1193 limits assumed): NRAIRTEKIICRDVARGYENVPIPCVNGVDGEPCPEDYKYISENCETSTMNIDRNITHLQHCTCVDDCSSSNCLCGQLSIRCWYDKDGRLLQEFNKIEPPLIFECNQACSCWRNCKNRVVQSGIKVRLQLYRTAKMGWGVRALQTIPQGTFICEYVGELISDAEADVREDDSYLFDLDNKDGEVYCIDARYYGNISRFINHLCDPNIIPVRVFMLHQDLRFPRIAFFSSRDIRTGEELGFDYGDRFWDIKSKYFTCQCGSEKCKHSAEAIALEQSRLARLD
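AlphaScreen read-out: biotin-H3K9 peptide (500 nM) methylation by 20 nM enzyme with 20 uM SAM, 2 h at room temperature after 15 min compound preincubation; anti-monomethyl H3K9 antibody plus donor/acceptor beads, 10 min dark.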
HP1b binding inh: HP1-beta chromodomain-methylated histone interaction inhibition | P83916 | AlphaScreen HP1-beta / biotin-H3K9me3 peptide binding | Potency, µM (top dose mostly 114 µM), for inactives: at the top dose activity change, negative = inhibition, actives largely listed as inhibitors | 390,000 tested, 0.56% active; also: nearly all actives have a fitted effect of over 70% in size
Target sequence (P83916 whole entry, looked up): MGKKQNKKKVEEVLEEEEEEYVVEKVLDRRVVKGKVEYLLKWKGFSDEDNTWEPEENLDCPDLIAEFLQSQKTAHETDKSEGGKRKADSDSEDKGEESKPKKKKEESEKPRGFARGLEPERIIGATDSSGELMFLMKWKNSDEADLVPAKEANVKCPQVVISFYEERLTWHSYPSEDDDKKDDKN
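HP1-beta protein (50 nM final) preincubated 30 min at room temperature with biotinylated H3(1-18)K9me3 peptide (50 nM) in PBS pH 7.4, 0.01% Tween-20, then compound added for 30 min. AlphaScreen streptavidin donor/nickel chelate acceptor beads (10 ug/mL final), 30 min dark, luminescence read.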
* = called active by the depositor; u = inconclusive; x = not tested or not shown; [ ] = another dose, or the depositor's remark. Calls follow the shape of the dose curve; as a rule, active = well fitted curve in the direction sought with a large enough effect; inconclusive = small, poorly fitted or top-dose-only effect, or another doubt; inactive = no such curve, though single readings can be large; an effect the other way counts as inactive or inconclusive. Potency is read from the fitted curve at half-maximal effect.

SMILES	L3MBTL1 block	JMJD2A Tudor	Sfp inh	BAZ2B inh	G9a inh	HP1b binding inh
O=C(NNC(=O)c1cc(O)c(O)c(O)c1)NC1CCCCC1	-17.8%	10µM*	10µM*	56.2µM*	1.58µM*	-29.9%
O=c1cnc2cnc(Oc3cccc(Cl)c3)nc2n1C[C@H]1CCCO1	x	x	-0.5%	x	2.1%[0.501 µM]	x
CCCCCOc1ccc(/C=C/C(=O)Nc2sc3c(c2C(=O)OCC)CCC3)cc1OC	x	-0.7%	x	7.8%	7.9%[59 µM]	26.2%
Cc1nnsc1C(=O)N1CCCC(Nc2ccc(C(C)C)cc2)C1 (stereo not drawn)	x	-27.7%	17.1%	-25.6%	u	-5.5%
COc1ccc(C(=O)NC(=S)Nc2cccnc2)cc1OC	4.7%	-14.4%	-22.3%	-34.4%	50.1µM*	13.2%
N#C/C(=N/Nc1ccc(OC(F)(F)F)cc1)C(N)=S	-26.5%	u	u	35.5µM*	x	-18.7%
Cc1cccc(NC(=O)c2nc[nH]c2C(=O)Nc2cccc(C)c2)c1	x	-10.1%	17.6%	u	-23.2%	31.1%
O=C(Oc1ccccc1C(=O)Nc1ccccc1)c1ccc(Br)c([N+](=O)[O-])c1	-9.0%	-35.5%	1.0%	-34.4%	-17.2%[59 µM]	8.0%
Cc1[nH]n(-c2ccccc2)c(=O)c1/C=N/n1c(C)nc2ccccc2c1=O	7.3%	-11.5%[57.1 µM]	-19.4%	1.0%	3.16µM*	33.3%
CCCCNCCOCCOc1ccc(C)cc1Br	8.5%	3.55µM*	-6.6%	u	10µM*	-34.7%
CC(C)C(CCNC(=O)CN1C(=O)c2ccccc2C1=O)c1ccco1 (stereo not drawn)	x	-18.9%	10.0%	-2.1%	-26.2%[59 µM]	34.3%
CCOc1cc(C=NNC(=O)c2cccc(S(=O)(=O)N3CCCC3)c2)ccc1O	3.8%	-28.0%	x	x	x	46.6%
COc1cccc(-n2ccnc2SCC(=O)Nc2cccc(C)c2C)c1	x	-34.8%	x	u	u	-1.8%[57 µM]
Cc1ccc(O)c(-c2cc3ccccc3[nH]2)c1	-9.1%	u	-10.2%	44.7µM*	u	u
Nc1nc(N)nc(-c2ccc(Cl)cc2)n1	x	-11.5%	9.0%	79.4µM*	-2.4%	7.0%
C=CCSC1=C(C#N)C(c2ccccc2OC)CC(=O)N1 (stereo not drawn)	-1.4%	-6.7%	56.2µM*	12.8%	u	26.1%
COc1ccc(C2CC(c3ccccc3C)n3nc(N)nc3N2)cc1 (stereo not drawn)	6.3%	-33.8%	18.6%	u	u	-12.5%
O=C(Nc1nc(-c2ccccn2)cs1)c1ccc(-c2ccccc2F)o1	u	u	x	79.4µM*	43.1%[12.7 µM]	38.9%
CN1C(=O)S/C(=C/c2cccnc2)C1=O	-1.4%	-2.2%	9.2%	9.2%	21.8%[59 µM]	53.6%
CCCN(Cc1ccc(N(C)C)cc1)CC1CC1	x	u	89.1µM*	u	u	6.5%
COc1cc(C)c2c(c1C=O)Oc1c(c(C)c(O)c3c1C(O)OC3=O)OC2=O (stereo not drawn)	u	79.4µM*	u	79.4µM*	u	-34.7%
OCC1(CO)COC2(CCCC2)N1	x	15.8µM*	2.5%	3.7%	-4.6%[12.7 µM]	-6.1%
CCn1ccc2cc(S(=O)(=O)N3CCC(C(=O)NCCc4ccccc4)CC3)ccc21	x	-19.5%	x	-3.9%	3.0%[59 µM]	10.6%[57 µM]
Cc1cc([N+](=O)[O-])cc(/C=N/n2c(C)nc3ccccc3c2=O)c1O	u	u	19.2%	79.4µM*	-36.6%	32.6%
O=C(Cc1ccccc1)NN1C(=O)/C(=C/c2ccc(C(=O)O)cc2)SC1=S	x	-16.9%[11.4 µM]	1.1%	-16.2%	x	30.8%
C/C(=C(/CCOC(=O)C(C)C)SS/C(CCOC(=O)C(C)C)=C(\C)N(C=O)Cc1cnc(C)nc1N)N(C=O)Cc1cnc(C)nc1N	x	x	-17.4%	x	-1.3%[12.7 µM]	x
COCC(C)Nc1nc(C)c(C(C)=O)s1 (stereo not drawn)	x	-1.1%[57.1 µM]	15.9%	u	44.7µM*	27.8%
CCOC(=O)c1c(NC(=O)COc2ccc(Br)cc2)sc(C(C)=O)c1C	x	-10.7%	x	-1.8%	14.1µM*	-7.1%

Screening data from PubChem BioAssay.
